Results on 8 compounds are retold here after PubChem BioAssay (NCI).

Holding throughout (assay): NCI-60 one-dose screen, 48 h (100 = growth as untreated, 0 = no growth, -100 = all killed)
One test has as its system SK-MEL-2 melanoma. The following applies: 10 µM unless noted.
Another test has as its system EKVX NSCLC. The following applies: 10 µM unless noted.
In another test the test system is SN12C renal. To be noted: 10 µM unless noted.
The subject of a further test is TK-10 renal. To be noted: 10 µM unless noted.
In the next test the test system is ACHN renal. To be noted: 10 µM unless noted.
Another test relates to CAKI-1 renal. The following applies: 10 µM unless noted.
The subject of the next test is A498 renal. To be noted: 10 µM.
The next test deals with HL-60(TB) leukemia. The following applies: 10 µM unless noted.
A further test deals with CCRF-CEM leukemia. The following applies: 10 µM unless noted.
For another test, the system named is MOLT-4 leukemia. To be noted: 10 µM unless noted.
Another test concerns SR leukemia. The following applies: 10 µM unless noted.
A further test deals with RPMI-8226 leukemia. To be noted: 10 µM unless noted.
A further test relates to OVCAR-8 ovarian. The following applies: 10 µM unless noted.
In a further test the test system is OVCAR-5 ovarian. To be noted: 10 µM unless noted.
For a further test, the system named is OVCAR-4 ovarian. To be noted: 10 µM unless noted.
A further test relates to SK-OV-3 ovarian. To be noted: 10 µM unless noted.
The next test deals with IGROV1 ovarian. The following applies: 10 µM unless noted.
The test system of the next test is HS 578T breast. To be noted: 10 µM unless noted.
The test system of the next test is UO-31 renal. The following applies: 10 µM unless noted.
The subject of a further test is OVCAR-3 ovarian. To be noted: 10 µM unless noted.

Compounds without any hit were thinned out: in the full panel of roughly 83,000, 20% have a hit.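 Method: cells in 96-well plates; compound added at one concentration; 48 h incubation; percent growth measured; values under 10 scored active.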 The source made the active and inactive calls.

As to `[Cl][Hg][n]1c(-c2ccco2)nc2ccccc21`, the growth in the test with SK-MEL-2 melanoma was 93.5% (inactive); in the test with EKVX NSCLC, 111% (inactive); with SN12C renal, 94.8% (inactive); with TK-10 renal it was 124% (inactive); with ACHN renal it was 96.6% (inactive); in the test with CAKI-1 renal, 107% (inactive). Besides, the growth is 114% (inactive) with A498 renal; 95.5% (inactive) in the test on HL-60(TB) leukemia; 89.9% (inactive) in the test with CCRF-CEM leukemia; 88.3% (inactive) in the test on MOLT-4 leukemia; 64.2% (inactive) in the test with SR leukemia; 92.7% (inactive) with RPMI-8226 leukemia. Besides, the growth in the test on OVCAR-8 ovarian is 106% (inactive); with OVCAR-5 ovarian it was 117% (inactive); with OVCAR-4 ovarian, 100% (inactive); with SK-OV-3 ovarian, 119% (inactive); in the test on IGROV1 ovarian it was 90.5% (inactive); with HS 578T breast, 93.9% (inactive).
For the compound `CC[C@H](C)[C@@H]1OC(=O)C(C)(C)[C@H](O)[C@H](Cc2ccccc2)OC(=O)[C@H](C(C)C)OC(=O)[C@@H](NC(=O)c2cccc(NC=O)c2O)[C@@H](C)OC1=O`, the growth was 36.2% (inactive) in the test on SK-MEL-2 melanoma; 29.9% (inactive) with EKVX NSCLC; 47.3% (inactive) in the test on UO-31 renal; 49.8% (inactive) in the test on TK-10 renal; 46.4% (inactive) with ACHN renal; 38.7% (inactive) with CAKI-1 renal. For the same compound, the growth is 67.2% (inactive) in the test with A498 renal; 60% (inactive) with HL-60(TB) leukemia; 36.7% (inactive) in the test on CCRF-CEM leukemia; 37.7% (inactive) in the test on MOLT-4 leukemia; 43.3% (inactive) in the test with SR leukemia; 29% (inactive) with RPMI-8226 leukemia. Further, the growth was 51.3% (inactive) with OVCAR-8 ovarian; 103% (inactive) with OVCAR-5 ovarian; 28.7% (inactive) in the test on OVCAR-4 ovarian; 60.7% (inactive) with SK-OV-3 ovarian; 48.2% (inactive) in the test with OVCAR-3 ovarian; 73.4% (inactive) in the test with HS 578T breast.
Consider `CC(=O)[C@H]1CC[C@H]2[C@@H]3CC[C@H]4C[C@H](N)CC[C@]4(C)[C@H]3CC[C@]12C`, for which the growth was 89.8% (inactive) in the test with SK-MEL-2 melanoma; 76.9% (inactive) in the test with EKVX NSCLC; 63.1% (inactive) in the test on UO-31 renal; 82.6% (inactive) in the test with TK-10 renal; 82.9% (inactive) in the test on ACHN renal; 78.6% (inactive) in the test on A498 renal. Also, the growth is 63.4% (inactive) in the test with HL-60(TB) leukemia; 102% (inactive) in the test with CCRF-CEM leukemia; 61.7% (inactive) in the test on MOLT-4 leukemia; 32.3% (inactive) in the test with SR leukemia; 58.9% (inactive) in the test on RPMI-8226 leukemia; 82.7% (inactive) with OVCAR-5 ovarian. Moreover, the growth in the test with OVCAR-4 ovarian was 84.1% (inactive); with SK-OV-3 ovarian it was 109% (inactive); in the test with IGROV1 ovarian, 81.6% (inactive); in the test on OVCAR-3 ovarian, 74.5% (inactive); with HS 578T breast it was 82% (inactive).
Regarding `CC[C@@H]1[C@@H](C)O[C@@](O)([C@@H](C)[C@H](O)[C@H](C)[C@H]2OC(=O)/C=C/C=C/[C@H](C)[C@@H]([C@@H](C)[C@@H](O)[C@H](C)[C@@]3(O)C[C@@H](O[C@H]4C[C@@H](O)[C@H](O)C(C)O4)[C@H](CC)[C@@H](C)O3)OC(=O)/C=C/C=C/[C@@H]2C)C[C@H]1O[C@@H]1C[C@@H](O)[C@H](O)C(C)O1` (stereo not given in full), the growth with SK-MEL-2 melanoma was -92% (active); with EKVX NSCLC, -88.6% (active); in the test on SN12C renal, -75.1% (active); in the test with ACHN renal, -96.8% (active); in the test on CAKI-1 renal, -98.4% (active); in the test with A498 renal, -97.5% (active). Besides, the growth in the test with HL-60(TB) leukemia is -73.3% (active); with CCRF-CEM leukemia it was -61.5% (active); with MOLT-4 leukemia, -72.6% (active); in the test with SR leukemia it was -49.1% (active); in the test with RPMI-8226 leukemia it was -65.2% (active); in the test with OVCAR-8 ovarian it was -75.9% (active). Further, the growth in the test with OVCAR-5 ovarian is -88.7% (active); in the test with OVCAR-4 ovarian it was -95.6% (active); in the test on SK-OV-3 ovarian it was -96.5% (active); in the test on OVCAR-3 ovarian, -98% (active); with HS 578T breast it was -51.5% (active).
Turning to `CCOP(=O)(Cc1ccc(C#N)cc1)OCC`, the growth in the test with SK-MEL-2 melanoma is 92.3% (inactive); with EKVX NSCLC it was 105% (inactive); with SN12C renal it was 97% (inactive); in the test with TK-10 renal, 93.4% (inactive); in the test with ACHN renal, 110% (inactive); in the test with A498 renal, 98% (inactive). For the same compound, the growth is 99.3% (inactive) with CCRF-CEM leukemia; 94.8% (inactive) in the test on MOLT-4 leukemia; 89% (inactive) in the test with SR leukemia; 103% (inactive) in the test on RPMI-8226 leukemia; 94.3% (inactive) in the test on OVCAR-8 ovarian; 106% (inactive) with OVCAR-5 ovarian. In addition, the growth with OVCAR-4 ovarian is 104% (inactive); with SK-OV-3 ovarian it was 102% (inactive); with IGROV1 ovarian it was 118% (inactive); with OVCAR-3 ovarian, 110% (inactive); with HS 578T breast it was 105% (inactive).
For `COC(=O)[C@@H](C)C[C@H](Cc1ccccc1)NC(=O)c1csc([C@@H](C[C@H](C(C)C)N(C)C(=O)[C@@H](NC(=O)[C@H]2CCCCN2C)C(C)C)OC(C)=O)n1`, the growth was 16.3% (inactive) in the test with SK-MEL-2 melanoma; 29.6% (inactive) with EKVX NSCLC; 23.3% (inactive) in the test on SN12C renal; 12.6% (inactive) in the test on ACHN renal; 12.8% (inactive) in the test with CAKI-1 renal; -7.32% (active) in the test on A498 renal. Also, the growth was -47.8% (active) in the test with HL-60(TB) leukemia; 0.404% (active) with CCRF-CEM leukemia; 4.52% (active) with MOLT-4 leukemia; 6.8% (active) in the test with SR leukemia; 8.34% (active) in the test with RPMI-8226 leukemia; 22.7% (inactive) in the test on OVCAR-8 ovarian. In addition, the growth with OVCAR-5 ovarian is 26.4% (inactive); in the test on OVCAR-4 ovarian, 44.6% (inactive); in the test with SK-OV-3 ovarian it was 13.4% (inactive); with IGROV1 ovarian, 25.7% (inactive); in the test with OVCAR-3 ovarian, -24.4% (active); with HS 578T breast, -2.62% (active).
Turning to `C#Cc1ccc2c(c1)C(c1ccccc1)=NCC(=O)N2C`, the growth with SK-MEL-2 melanoma is 25.5% (inactive); in the test with EKVX NSCLC it was 50.2% (inactive); in the test with UO-31 renal, 67.8% (inactive); in the test on TK-10 renal it was 66.1% (inactive); in the test with ACHN renal it was 52% (inactive); in the test on CAKI-1 renal it was 51.3% (inactive). Further, the growth in the test on A498 renal is 26.7% (inactive); in the test on HL-60(TB) leukemia, 1.49% (active); with CCRF-CEM leukemia, 48.9% (inactive); in the test on MOLT-4 leukemia, 39.5% (inactive); in the test with SR leukemia it was 38.3% (inactive); in the test with RPMI-8226 leukemia, 64.5% (inactive). Further, the growth in the test on OVCAR-8 ovarian was 63.3% (inactive); with OVCAR-5 ovarian, 85.5% (inactive); with OVCAR-4 ovarian, 90.9% (inactive); in the test with SK-OV-3 ovarian, 31.6% (inactive); in the test on OVCAR-3 ovarian, 9.19% (active); with HS 578T breast, 56.4% (inactive).
Take `CCOP1(=O)CC(C)=C(Cl)C(P(=O)(OCC)OCC)C1` (stereo not given): the growth in the test with SK-MEL-2 melanoma was 104% (inactive); with EKVX NSCLC it was 109% (inactive); in the test with SN12C renal it was 101% (inactive); in the test on TK-10 renal, 135% (inactive); in the test on ACHN renal, 110% (inactive); with CAKI-1 renal, 110% (inactive). The growth in the test with A498 renal was 103% (inactive); in the test on HL-60(TB) leukemia, 107% (inactive); with CCRF-CEM leukemia it was -27.5% (active); with MOLT-4 leukemia, 106% (inactive); in the test on RPMI-8226 leukemia it was 107% (inactive); in the test on OVCAR-8 ovarian it was 84.3% (inactive). In addition, the growth with OVCAR-5 ovarian was 82.9% (inactive); in the test with OVCAR-4 ovarian, 92.4% (inactive); in the test with SK-OV-3 ovarian, 98.8% (inactive); with OVCAR-3 ovarian, 94.5% (inactive); with HS 578T breast it was 103% (inactive).
